# Experimental data from PubChem BioAssay.
# Experiment: polyglutamine aggregate formation blockers (AID 1604)
# Conditions: polyglutamine-induced protein aggregation inhibition assay; stronger effect = higher value; tested at 2.5 µM
row,SMILES,inhibition of aggregation [%]
1,CC(=O)OCC(=O)[C@@]1(O)[C@H](C)CC2C3CCC4=CC(=O)C=C[C@]4(C)[C@@]3(F)[C@@H](O)C[C@@]21C (stereo not given in full),69.4
2,Nc1ccn(C2O[C@H](CO)[C@@H](O)[C@H]2O)c(=O)n1 (stereo not given in full),63.9
3,C=C(C)[C@H]1CC=C(C(=O)O)CC1,-3.17
4,NC(COCc1ccccc1)C(=O)O (stereo not given),85.8
5,CC1(C)C2CC[C@]3(C)C(C(=O)C=C4[C@H]5C[C@@](C)(C(=O)O)CC[C@]5(C)CC[C@]43C)[C@@]2(C)CC[C@@H]1O (stereo not given in full),25.5
6,CC1(C)C2CC[C@]3(C)C(C(=O)C=C4[C@@H]5C[C@@](C)(C(=O)O)CC[C@]5(C)CC[C@]43C)[C@@]2(C)CC[C@@H]1O (stereo not given in full),25.7
7,COc1ccc([C@@H]2CC(=O)c3c(O)cc(O[C@@H]4O[C@H](CO[C@H]5O[C@@H](C)[C@H](O)[C@@H](O)[C@H]5O)[C@@H](O)[C@H](O)[C@H]4O)cc3O2)cc1O,83.3
8,CC(=O)[C@@]1(O)CCC2C3C=C(Cl)C4=CC(=O)[C@@H]5CC5[C@]4(C)C3CC[C@@]21C (stereo not given in full),9.8
9,CC(C)(C)NC[C@@H](O)COc1nsnc1N1CCOCC1,-23.4
10,CC(C)CC(NC(=O)CCN)C(=O)O (stereo not given),57.6
11,CC[C@H](C)C(=O)O[C@H]1CCC=C2C=C[C@H](C)C(CCC3C[C@@H](O)CC(=O)O3)[C@H]21 (stereo not given in full),31.8
12,NC[C@H]1O[C@H](O[C@H]2C(O[C@@H]3O[C@H](CO)[C@@H](O)[C@H]3O)[C@@H](O)[C@H](N)C[C@@H]2N)[C@H](N)[C@@H](O)[C@@H]1O (stereo not given in full),51
13,CC1=C2C(=CO[C@H](C)[C@H]2C)C(=O)C(C(=O)O)=C1O,68.3
14,CC(=O)Oc1ccc2c(c1)CCC1C2CC[C@@]2(C)C1CC[C@@H]2OC(C)=O (stereo not given in full),65.2
15,C1CCN2C[C@H]3C[C@H](CN4CCCC[C@@H]34)[C@H]2C1,26.9
16,CC1CCC2(OC1)OC1CC3C4CC[C@H]5C[C@@H](O)CC[C@]5(C)C4CC(=O)[C@]3(C)C1C2C (stereo not given in full),27.8
17,CCCC(=O)Nc1ncnc2c1ncn2C1O[C@@H]2COP(=O)(O)O[C@H]2[C@H]1OC(=O)CCC (stereo not given in full),77.8
18,CC(=O)O[C@@H]1CC2C(C)(C)C(=O)C=C[C@]2(C)C2CC[C@@]3(C)[C@H](c4ccoc4)OC(=O)[C@H]4O[C@]43[C@@]21C (stereo not given in full),36
19,CC(=O)N[C@@H]1[C@@H](C(O)[C@H](O)CO)O[C@](O)(C(=O)O)C[C@@H]1O (stereo not given in full),-20.4
20,CC(C)Oc1ccc2c(=O)cc(-c3ccccc3)oc2c1,12.7
21,COc1ccc(-c2cc(=O)c3c(O)cc(O[C@@H]4O[C@H](CO[C@H]5O[C@H](C)[C@@H](O)[C@H](O)[C@@H]5O)[C@@H](O)[C@H](O)[C@H]4O)cc3o2)cc1O,75
22,C[N+]1(C)C2CC(OC(=O)[C@@H](CO)c3ccccc3)CC1C1OC12 (stereo not given in full),47.9
23,COC1=CC(C)[C@@H]2C[C@H]3OC(=O)C[C@H]4C(C)=C(OC)C(=O)C([C@@]34C)[C@@]2(C)C1=O (stereo not given in full),-1.96
24,NC(Cc1ccc(F)cc1)C(=O)O (stereo not given),75
25,COC(=O)C(N)CS (stereo not given),74.2
